Assay results from the supplement of paper PMC11417369.
± gives the standard deviation of the averaged measurements. Whole data set: some 25,000 sequences, median “ln(normalized median fluorescence intensity)” near 7.9, cut for the highest 2% near 11. This excerpt belongs to a sample that is enriched for the highest values.

System: PfAP2-I AP2 domain 3 (GST-tagged)
Experiment: gcPBM binding intensity (ln(normalized median fluorescence intensity)); higher = stronger DNA binding
Outline: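 Plasmodium falciparum DNA-binding domains carrying a GST tag were expressed in E. coli and applied for 1 h, at about 25 μg on average, to an Agilent 4 × 180k array. The array held primer-extended double-stranded 36-bp intergenic genomic probes together with negative controls, and binding took place in 1× PBS with 1% milk, 0.2 mg/ml BSA, 0.5% salmon testes DNA and 0.03% Triton X-100. An Alexa488 anti-GST antibody detected bound protein, and the array was scanned at 488 nm. Binding intensity is taken as the highest Masliner-normalised natural-log median intensity across replicate spots of either probe orientation.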

Sequence	gcPBM binding intensity (ln)
CATTAACAAATAAATGCACACATATATATAAATAAT [CACACA_site7892]	9.51 ± 0.35
TTATAATATGGATACACACACATATATAAATATATA [CACACA_site5314]	7.68 ± 0.38
ACGTGTATTTATTTAGTGCACTTTATATTTTTTCTT [GTGCAC_site9426]	11.5 ± 0.28
AATAATAAAAATATTGTGCACTTGTATATTTATTAT [GTGCAC_site9963]	11 ± 0.11
TTGGGTGCATATATTTGTACACATTATTTCTATTTT [XGTACX_site3688]	11.2 ± 0.85
ATTATTATATATATAACACACATAATTATATACTTA [CACACA_site1563]	7.89 ± 0.38
TTTGTGTTTATAAATTGTACAAAGGTGCAAGAAGAA [XGTACX_site2159]	11.1 ± 0.87
AGTATAAGCATTATTGTGCACATAATTATAATTTTT	10.6 ± 0.53
AAAAGAAAATATATGTGTACTAAAATATATATATAT [XGTACX_site3817]	9.455 ± 0.021
TTAATAATTAATTATAGTACACATTTATATTAATAA [XGTACX_site190]	7.915 ± 0.064
ATTTATAAAATTAATGCACACATCAGCATTTATAAA [CACACA_site1025]	11.3 ± 0.79
TAATATATAACGTGCACACACACATCTACGTATGAA [CACACA_site5080]	10.82 ± 0.099
AAAAAAATTAAATCAAGTACTCATTCTTAAATTATA [XGTACX_site1274]	7.32 ± 0.49
ATAAAATATAAAAACGCACACAATTATAAGGGTGTA [CACACA_site177]	7.95 ± 0.35
AGTACATTTTTTTTAATAGGAAAAAAAATATTTATT [TGCATGCA_negctrl_site575]	7.66 ± 0.57
ATTTTTATTTTTTTTGTGCACATTTTCATTTTCTAT [GTGCAC_site9580]	10.4 ± 0.47
ATATATATATAGTACGCACACATAGTTGTACATTAA [CACACA_site2787]	9.21 ± 0.13
TTACAAGTAAAAGGTACACACATTATATATACAAAT [CACACA_site8290]	7.97 ± 0.55
AATAAAAATTTACTTTGTACACATATTAAATTCAAT [XGTACX_site1957]	7.83 ± 0.15
TAATTATGCCAACACACACACACACCCAACTAAAAA [CACACA_site8823]	8.22 ± 0.25
TTATTTTATTTTTTTGTGCACATATATATTTATAAA [GTGCAC_site9615]	10.86 ± 0.028
TTTTTTTTTTTTTTGTGTACTAATATTATAAATTTT [XGTACX_site4405]	8.14 ± 0.3
TTTGTGGTTACATGTGCACACACTTATTTCGTTCTT [CACACA_site1435]	9.38 ± 0.4
ACATTGCACCCGTGCACACATAGAAAAATAATTCTT [CACACA_site409]	11.1
AATATGAAATATATTACACACATTTATATGTTGAAA [CACACA_site1427]	7.59 ± 0.39
AATGTACGTTTTATAACACACACACTAATAAAAAAA [CACACA_site9286]	8.23 ± 0.36
TTTGTTATATTTAATACACACATATTATAAACCCAT [CACACA_site3716]	7.95 ± 0.59
AATTTTTAGAAGAACACACACATATATATTATGACC [CACACA_site246]	7.75 ± 0.65
